Screening data deposited in PubChem BioAssay by National Center for Advancing Translational Sciences (NCATS).
The entries come from a sample that favours hits as a whole.
L3MBTL1 inh: L3MBTL1 (human) inhibition. Q9Y468. AlphaScreen L3MBTL1–H3K9me1 peptide binding. Potency, µM (titrated, usually from 57.1 µM), for inactives: top-dose activity, negative = inhibition, most hits filed as inhibitors. actives 0.66% (n = 230,000). AID 485360; further: nearly all actives have a fitted effect of over 60% in size
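AlphaScreen proximity signal between nickel-chelate acceptor and streptavidin donor beads (final 10 ug/mL) reports binding of 50 nM L3MBTL1 to 75 nM biotin-H3 K9me1 peptide; complex incubated with compounds 30 min at room temperature; cefsulodin titration as control.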
RGS12 GoLoco inh: inhibitors of human Gai1-RGS12 GoLoco interaction (red fluorophore) | P63096 | Gai1:RGS12 GoLoco peptide FP, rhodamine, 10 min | Potency, µM (titrated, usually from 61.6 µM), inactives show top-dose activity, negative = inhibition, most hits filed as inhibitors | actives 0.44% (n = 230,000) | AID 880; active means well fitted inhibition curve with a large enough effect, not every such curve was filed as active; inactive means no such curve, though single readings can be large or run the other way; further: nearly all actives have a fitted effect of over 30% in size
RECQ1 helicase: blocks DNA unwinding by human RECQ1 | AID 2549 | actives 0.54% (n = 240,000) | RECQ1 DNA unwinding, red fluorescence kinetic read | P46063 | Potency, µM (series often up to 57.3 µM), for the others: at the highest dose activity, negative = inhibition, hits mostly inhibitors;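 further: plate controls were vehicle for no effect and no enzyme for full effect; nearly all actives have a fitted effect of over 30% in size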
Target sequence (P46063 whole entry, looked up): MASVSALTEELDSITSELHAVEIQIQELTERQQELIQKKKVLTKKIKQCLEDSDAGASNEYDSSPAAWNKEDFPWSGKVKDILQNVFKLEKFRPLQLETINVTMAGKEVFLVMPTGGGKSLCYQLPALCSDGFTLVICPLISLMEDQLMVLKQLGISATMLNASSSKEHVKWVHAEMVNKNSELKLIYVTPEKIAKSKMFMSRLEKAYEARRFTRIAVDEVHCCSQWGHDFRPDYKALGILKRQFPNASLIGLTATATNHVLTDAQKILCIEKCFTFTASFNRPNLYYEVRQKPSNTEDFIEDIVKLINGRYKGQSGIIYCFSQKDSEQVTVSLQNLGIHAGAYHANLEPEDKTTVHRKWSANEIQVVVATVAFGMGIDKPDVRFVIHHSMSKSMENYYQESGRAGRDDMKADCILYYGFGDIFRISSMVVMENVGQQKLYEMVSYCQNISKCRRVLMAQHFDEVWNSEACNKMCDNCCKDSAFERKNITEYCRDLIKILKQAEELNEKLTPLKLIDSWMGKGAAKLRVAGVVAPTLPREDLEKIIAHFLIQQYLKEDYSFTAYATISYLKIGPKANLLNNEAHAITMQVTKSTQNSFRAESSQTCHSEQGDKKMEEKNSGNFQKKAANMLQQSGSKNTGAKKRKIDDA
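RECQ1T1 50 nM; forked duplex (20 bp + 30-nt ss tails) 200 nM, ATP 2 mM final; pH 8.0, 2 mM MgCl2, 2.5 ug/ml poly(dI-dC); 15 min compound preincubation; discontinuous kinetic read over 2 h at RT.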
BLM helicase inh: Bloom syndrome helicase (human) inhibition; P54132; recombinant BLM DNA unwinding, fluorescence dequenching; Potency, µM (top dose mostly 56.1 µM), for inactives: top-dose activity change, negative = inhibition, actives largely listed as inhibitors; actives 0.2% (n = 350,000);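 further: plate controls were vehicle for no effect and no enzyme for full effect; nearly all actives have a fitted effect of over 35% in size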
KDM4E inh: inhibitors of human JMJD2E histone demethylase; JMJD2E catalytic domain, FDH-coupled NADH fluorescence (FDH is formaldehyde dehydrogenase); actives 1.6% (n = 230,000); B2RXH2; Potency, µM (series often up to 57.1 µM), for the others: top-dose activity change, negative = inhibition, usual class: inhibitors; active means well fitted inhibition curve with a large enough effect, not every such curve was filed as active; inconclusive means small, poorly fitted or top-dose-only effect, or another doubt; inactive means no such curve, though single readings can be large or run the other way;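 further: 0% = wells with enzyme and -100% = buffer wells without enzyme; nearly all actives have a fitted effect of over 50% in size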
APEX1 inh: APE1 (human) endonuclease inhibition; P27695; recombinant APE1, TAMRA/BHQ-2 abasic DNA cleavage fluorescence; Potency, µM (titrated, usually from 65.8 µM), without a hit: top-dose activity change, negative = inhibition, usual class: inhibitors; actives 0.35% (n = 350,000); AID 2517;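 further: plate controls were vehicle for no effect and reference inhibitor for full effect; nearly all actives have a fitted effect of over 55% in size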
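Compound pre-exposure to 0.75 nM APE1, 15 min at ambient temperature. Reaction initiated with 50 nM TAMRA/BHQ-2 THF substrate, read immediately in kinetic mode, 525 nm excitation, 598 nm emission.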
* = called active by the depositor; [ ] = remark or other dose. Unless noted, the call rests on the fitted dose curve; in most records, active means well fitted curve in the direction sought with a large enough effect; inconclusive means small, poorly fitted or top-dose-only effect, or another doubt; inactive means no such curve, though single readings can be large; an effect the other way counts as inactive or inconclusive. Unless noted, on the % scale 0 is the no-effect control and ±100 the full control effect; potency means the concentration at half of the fitted maximal effect.

`COc1cccc(CNC(=O)CCc2cn(Cc3ccccc3Cl)c3ccccc23)c1` gave BLM helicase inh -8.6%.
O=C(CNC(=O)c1ccccc1Br)N/N=C/c1ccccc1O was read as L3MBTL1 inh -10.6%, RGS12 GoLoco inh 2.8%, RECQ1 helicase inactive, BLM helicase inh -6.4%, KDM4E inh 25.1µM* and APEX1 inh 0.0%.
c1ccc(Cc2nn3c(Cn4nnc5ccccc54)nnc3s2)cc1 was read as L3MBTL1 inh 2.2%, RGS12 GoLoco inh -7.2%, RECQ1 helicase inactive, BLM helicase inh -5.3%, KDM4E inh -4.3% and APEX1 inh 1.0%.
CCN(CC)c1ccc(S(=O)(=O)N2CCOCC2)cc1NC(=O)CN1CCN(Cc2ccccc2)CC1 was read as RGS12 GoLoco inh 7.7%, RECQ1 helicase 14.6%, BLM helicase inh -5.4%, KDM4E inh 28.2µM* and APEX1 inh 0.1%.
CC(NCc1ccc(S(N)(=O)=O)cc1)C(=O)N1CCc2ccccc21 (stereo not drawn) was read as RGS12 GoLoco inh 2.1%, RECQ1 helicase -1.8%, BLM helicase inh -0.7%, KDM4E inh -1.1% and APEX1 inh 2.9%.
`COC(=O)c1ccccc1NC(=O)COC(=O)c1ccccc1N=Nc1ccc(N(C)C)cc1` gave L3MBTL1 inh 10µM*, RGS12 GoLoco inh 1.3%, RECQ1 helicase 5.1%, BLM helicase inh -9.9%, KDM4E inh -3.3% and APEX1 inh -0.2%.
Screening Cc1ccccc1CNC(=O)c1ccc2c(c1)N(Cc1ccccc1)CCS2 returned BLM helicase inh -6.3%.
Screening NC1=C(O)C(=O)C(c2ccccc2)O1 (stereo not drawn) returned L3MBTL1 inh -15.4%, RGS12 GoLoco inh 8.1%, RECQ1 helicase inactive, BLM helicase inh -7.6%, KDM4E inh 15.8µM* and APEX1 inh 8.8%.
For O=C(CCC(=O)Nc1ccc(F)cc1)N/N=C/c1ccccc1O the results were L3MBTL1 inh 1.7%, RGS12 GoLoco inh 12.4%, RECQ1 helicase 1.3%, BLM helicase inh -1.0%, KDM4E inh 25.1µM* and APEX1 inh 8.2%.
CCS(=O)(=O)N1CCc2cc(C(=O)Nc3cccc(C(C)=O)c3)ccc21 was read as BLM helicase inh -2.4%.
Cc1cc(C)c(C#N)c(=N)o1 was read as L3MBTL1 inh -6.3%, RGS12 GoLoco inh 22.4µM*, RECQ1 helicase 6.5%, BLM helicase inh -2.4%, KDM4E inh inconclusive and APEX1 inh 1.9%.
`O=C1[C@H]2[C@H]3[C@H](O)[C@H](O)C/C(=N/OC[C@@H](O)COCc4ccco4)[C@@H]3CC[C@@H]2C(=O)N1C[C@@H]1CCCO1` gave RECQ1 helicase 2.9%[11.5 µM], BLM helicase inh -0.4%[12.4 µM] and APEX1 inh inconclusive.
CC(C)Nc1cc(N2CCN(C3CCCCC3)CC2)c2noc3c2c1C(=O)c1ccccc1-3 was read as BLM helicase inh -4.2%.
C=C1CC[C@@H]2[C@](C)(CO)[C@H](O)CC[C@@]2(C)[C@@H]1C/C=C1/C(=O)OC[C@H]1O was read as APEX1 inh -0.4%.
Cc1cc(NC(=O)CSCC(=O)N(c2cccc(Cl)c2)C(C(=O)NC2CCCCC2)c2ccc(O)c(O)c2)no1 (stereo not drawn) was read as L3MBTL1 inh -10.3%, RGS12 GoLoco inh -2.1%, RECQ1 helicase -5.9%, BLM helicase inh -3.7%, KDM4E inh 10µM* and APEX1 inh 5.6%.
`CC(=O)[C@H]1[C@@H]2C(=O)N(c3cccc(Cl)c3)C(=O)[C@@H]2[C@H]2c3ccccc3C=CN21` gave L3MBTL1 inh -3.8%, RGS12 GoLoco inh 123.0%, RECQ1 helicase -20.7%, BLM helicase inh -21.1%, KDM4E inh inconclusive and APEX1 inh inconclusive.
`Cc1ccc(Sc2c(C(=O)NCc3ccccc3C)[nH]c3ccccc23)cc1` gave BLM helicase inh 1.3%.
`C=CCN1C(=O)N/C(=C/c2ccc(C)o2)C1=O` gave L3MBTL1 inh 2.0%, RGS12 GoLoco inh -24.2%, RECQ1 helicase 5.0%, BLM helicase inh -16.1%, KDM4E inh 17.8µM* and APEX1 inh -3.4%.
Screening CC(NC(=O)c1cnc2ccccc2n1)c1ccccc1 (stereo not drawn) returned BLM helicase inh -11.7% and APEX1 inh -8.1%.
For COc1ccc2ccc3c(c2c1)N=C[C@]1(O3)N(C)c2ccccc2C1(C)C the results were L3MBTL1 inh -0.1%, RGS12 GoLoco inh -23.6%, RECQ1 helicase -10.3%, BLM helicase inh -12.0%, KDM4E inh 11.2µM* and APEX1 inh -4.2%.
For COc1c(O)c(O)c2oc(-c3ccccc3)cc(=O)c2c1OC the results were L3MBTL1 inh -7.7%, RGS12 GoLoco inh -9.4%, RECQ1 helicase -16.5%, BLM helicase inh -0.2%, KDM4E inh 31.6µM* and APEX1 inh -2.3%.
For CCn1c2c(c(C)cc1=O)C(=O)CC(C)(C)C2 the results were L3MBTL1 inh 2.4%, RGS12 GoLoco inh -9.4%, RECQ1 helicase -0.4%, BLM helicase inh -0.1%, KDM4E inh 1.8% and APEX1 inh -0.5%.
`O=C(N/N=C/c1c(O)ccc2ccccc12)c1[nH]ncc1Br` gave L3MBTL1 inh -16.6%, RGS12 GoLoco inh 11.0%, RECQ1 helicase -29.8%, BLM helicase inh -12.8%, KDM4E inh 31.6µM* and APEX1 inh inconclusive.
Screening O=C(COc1ccccc1F)Nc1nnc(SCc2cc(=O)c3ccccc3[nH]2)s1 returned BLM helicase inh -3.5%.
`Cc1ccc(-c2nc3s/c(=C\c4ccco4)c(=O)n3n2)cc1` gave L3MBTL1 inh inconclusive, RGS12 GoLoco inh 55.9%, RECQ1 helicase -22.9%, BLM helicase inh -10.4%, KDM4E inh -9.6% and APEX1 inh inconclusive.
For CC(=O)Nc1ccc(NC2=C(Cl)C(=O)c3ccccc3C2=O)cc1 the results were L3MBTL1 inh inconclusive, RGS12 GoLoco inh 3.5%, RECQ1 helicase 1.7%, BLM helicase inh 8.5%, KDM4E inh -25.0% and APEX1 inh -0.9%.
For O=c1oc2cc(O)ccc2c2oc3cc(O)ccc3c12 the results were L3MBTL1 inh 5.9%, RGS12 GoLoco inh 10.0%, RECQ1 helicase 31.6µM*, BLM helicase inh inconclusive, KDM4E inh inconclusive and APEX1 inh inconclusive.
`N#CC1(C#N)C(c2ccccc2)OC23CCCCC2C1(C#N)C(=N)O3` (stereo not drawn) gave L3MBTL1 inh -1.3%, RGS12 GoLoco inh -126.2%, RECQ1 helicase 12.6µM*, BLM helicase inh -5.3%, KDM4E inh inconclusive and APEX1 inh -1.8%.
